Where “and” joins values, the source holds several entries; their conditions need not be identical. Equal values may be shown once. The whole screen tested about 5,500 compounds, of which about 2,000 (36%) were called active. Not shown: some 18% with an inconclusive outcome. No stated cut-off is given here; in the data, active means normalized growth mostly below about 0.91 (no sharp cut-off); inconclusive means no clear call, values can overlap the other calls; inactive means mostly above about 0.92. Some of the results follow.
Test: chemical genetic growth profiling, strain panel (AID 1159580);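 further: tested at 20 µM; growth read once vehicle control cultures reached saturation at 30 °C; 1 = growth at the plate median or of vehicle wells; lower values mean less growth of the strain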
Conditions: growth OD

Measured: normalized growth

Cc1ccc(C(=O)C(C)CN2CCCCC2)cc1 (configuration not stated)
inactive: S. cerevisiae deletion strains, locus YBR021W, strain FUR4, active compounds read low 1 | S. cerevisiae deletion strains, locus YBR229C, strain ROT2, active compounds read low 1.01 | S. cerevisiae deletion strains, locus YCL029C, strain bik1, active compounds read low 1.02 | S. cerevisiae deletion strains, locus YDL035C, strain GPR1, active compounds read low 1.01 | S. cerevisiae deletion strains, locus YDL074C, strain BRE1, active compounds read low 1.01 | S. cerevisiae deletion strains, locus YDL101C, strain DUN1, active compounds read low 1.01 | S. cerevisiae deletion strains, locus YDL134C, strain PPH21, active compounds read low 1.02 | S. cerevisiae deletion strains, locus YDL185W, strain tfp1, active compounds read low 1.02 | S. cerevisiae deletion strains, locus YDL192W, strain arf1, active compounds read low 1.02 | S. cerevisiae deletion strains, locus YDR101C, strain arx1, active compounds read low 0.998 | S. cerevisiae deletion strains, locus YDR150W, strain NUM1, active compounds read low 1 | S. cerevisiae deletion strains, locus YDR162C, strain NBP2, active compounds read low 1.01 | S. cerevisiae deletion strains, locus YDR318W, strain mcm21, active compounds read low 1.02 | S. cerevisiae deletion strains, locus YDR388W, active compounds read low 1.02 | S. cerevisiae deletion strains, locus YDR502C, strain sam2, active compounds read low 1.01 | S. cerevisiae deletion strains, locus YEL061C, strain CIN8, active compounds read low 1.01 | S. cerevisiae deletion strains, locus YER110C, active compounds read low 1.01 | S. cerevisiae deletion strains, locus YER155C, strain BEM2, active compounds read low 1.01 | S. cerevisiae deletion strains, locus YER167W, strain BCK2, active compounds read low 1.02 | S. cerevisiae deletion strains, locus YGL078C, strain dbp3, active compounds read low 1.01 | S. cerevisiae deletion strains, locus YGL086W, strain mad1, active compounds read low 1.03 | S. cerevisiae deletion strains, locus YGL248W, strain PDE1, active compounds read low 1.01 | S. cerevisiae deletion strains, locus YGR078C, strain PAC10, active compounds read low 1 | S. cerevisiae deletion strains, locus YGR135W, strain pre9, active compounds read low 1 | S. cerevisiae deletion strains, locus YGR229C, strain SMI1, active compounds read low 0.983 | S. cerevisiae deletion strains, locus YGR252W, strain gcn5, active compounds read low 0.987 | S. cerevisiae deletion strains, locus YHR030C, strain SLT2, active compounds read low 1.01 and 0.991 | S. cerevisiae deletion strains, locus YHR079C, strain IRE1 (second series), active compounds read low 1.02 | S. cerevisiae deletion strains, locus YHR079C, strain IRE1, active compounds read low 0.993 | S. cerevisiae deletion strains, locus YHR094C, strain hxt1, active compounds read low 1.01 | S. cerevisiae deletion strains, locus YHR129C, strain ARP1, active compounds read low 1.02 | S. cerevisiae deletion strains, locus YHR200W, strain rpn10, active compounds read low 1.02 | S. cerevisiae deletion strains, locus YIL066C, strain RNR3, active compounds read low 1.01 | S. cerevisiae deletion strains, locus YIL073C, strain SPO22, active compounds read low 0.993 | S. cerevisiae deletion strains, locus YIL125W, strain kgd1, active compounds read low 1.02 | S. cerevisiae deletion strains, locus YIR030C, strain dcg1, active compounds read low 1.01 | S. cerevisiae deletion strains, locus YJL095W, strain BCK1, active compounds read low 0.973 and 0.966 | S. cerevisiae deletion strains, locus YJL134W, strain LCB3, active compounds read low 1.01 | S. cerevisiae deletion strains, locus YJL168C, strain set2, active compounds read low 1.02 | S. cerevisiae deletion strains, locus YJL187C, strain SWE1 (second series), active compounds read low 1 | S. cerevisiae deletion strains, locus YJR043C, strain POL32, active compounds read low 1.02 | S. cerevisiae deletion strains, locus YJR066W, strain TOR1, active compounds read low 0.907 | S. cerevisiae deletion strains, locus YKL009W, strain mrt4, active compounds read low 1.03 | S. cerevisiae deletion strains, locus YKL068W, active compounds read low 1.01 | S. cerevisiae deletion strains, locus YKL085W, strain MDH1 (second series), active compounds read low 1.03 | S. cerevisiae deletion strains, locus YKL085W, strain MDH1, active compounds read low 1.03 | S. cerevisiae deletion strains, locus YKL190W, strain CNB1, active compounds read low 1.01 | S. cerevisiae deletion strains, locus YKR001C, strain vps1, active compounds read low 1.03 | S. cerevisiae deletion strains, locus YLR039C, strain RIC1, active compounds read low 0.993 | S. cerevisiae deletion strains, locus YLR058C, strain SHM2, active compounds read low 1.02 | S. cerevisiae deletion strains, locus YLR102C, strain apc9, active compounds read low 1.01 | S. cerevisiae deletion strains, locus YLR113W, strain HOG1, active compounds read low 1.01 | S. cerevisiae deletion strains, locus YLR262C, strain YPT6, active compounds read low 1.02 | S. cerevisiae deletion strains, locus YLR268W, strain sec22, active compounds read low 1 | S. cerevisiae deletion strains, locus YLR330W, strain CHS5, active compounds read low 1 | S. cerevisiae deletion strains, locus YLR342W, strain FKS1 (second series), active compounds read low 0.973 | S. cerevisiae deletion strains, locus YLR371W, strain rom2, active compounds read low 1.02 | S. cerevisiae deletion strains, locus YLR418C, strain cdc73, active compounds read low 1.02 | S. cerevisiae deletion strains, locus YML016C, strain PPZ1, active compounds read low 1.01 | S. cerevisiae deletion strains, locus YML032C, strain rad52, active compounds read low 1.01 | S. cerevisiae deletion strains, locus YML124C, strain tub3, active compounds read low 1.01 | S. cerevisiae deletion strains, locus YMR078C, strain ctf18, active compounds read low 1.02 | S. cerevisiae deletion strains, locus YMR223W, strain ubp8, active compounds read low 1.01 | S. cerevisiae deletion strains, locus YMR307W, strain GAS1, active compounds read low 1.14 | S. cerevisiae deletion strains, locus YNL067W, strain RPL9B, active compounds read low 1.01 | S. cerevisiae deletion strains, locus YNL128W, strain TEP1, active compounds read low 1.03 | S. cerevisiae deletion strains, locus YNL183C, strain NPR1, active compounds read low 0.899 | S. cerevisiae deletion strains, locus YNL233W, strain BNI4, active compounds read low 0.993 | S. cerevisiae deletion strains, locus YNL250W, strain rad50, active compounds read low 1.01 | S. cerevisiae deletion strains, locus YNL271C, strain bni1, active compounds read low 1.02 | S. cerevisiae deletion strains, locus YNL298W, strain CLA4, active compounds read low 1.03 | S. cerevisiae deletion strains, locus YNL307C, strain MCK1, active compounds read low 1.03 | S. cerevisiae deletion strains, locus YNL322C, strain KRE1, active compounds read low 1.01 | S. cerevisiae deletion strains, locus YNR052C, strain pop2, active compounds read low 1.02 | S. cerevisiae deletion strains, locus YOL006C, strain TOP1, active compounds read low 1 | S. cerevisiae deletion strains, locus YOL012C, strain htz1 0.819 | S. cerevisiae deletion strains, locus YOL147C, strain pex11, active compounds read low 1.01 | S. cerevisiae deletion strains, locus YOR061W, strain CKA2, active compounds read low 1.02 | S. cerevisiae deletion strains, locus YOR069W, strain VPS5, active compounds read low 1 | S. cerevisiae deletion strains, locus YOR136W, strain idh2, active compounds read low 1.02 | S. cerevisiae deletion strains, locus YOR144C, strain elg1, active compounds read low 1.01 | S. cerevisiae deletion strains, locus YOR184W, strain ser1, active compounds read low 1.01 | S. cerevisiae deletion strains, locus YOR231W, strain MKK1, active compounds read low 0.984 | S. cerevisiae deletion strains, locus YOR316C, strain cot1, active compounds read low 1.02 | S. cerevisiae deletion strains, locus YPL055C, strain LGE1, active compounds read low 1.03 | S. cerevisiae deletion strains, locus YPL256C, strain CLN2, active compounds read low 0.976 | S. cerevisiae deletion strains, locus YPR119W, strain clb2, active compounds read low 1.02 | S. cerevisiae deletion strains, locus YPR141C, strain kar3, active compounds read low 1.02 | S. cerevisiae deletion strains, locus YPR163C, strain tif3, active compounds read low 1.03 | S. cerevisiae deletion strains, locus YPR167C, strain met16, active compounds read low 1.02 | S. cerevisiae deletion strains, strain wtn01, active compounds read low 1.01 | S. cerevisiae strains, strain wild type, active compounds read low 1.01
